Screens from PubChem.
RGS16-Gao HTS = RGS16-Galphao interaction regulator (human). O15492+P09471. bead-based flow cytometry RGS16-Galphao binding, fluorescence; actives lie on both sides. binding response (% of control), % at 10 µM. 220,000 tested, 0.38% active;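 note: Galphao activated by GDP with aluminum fluoride before binding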
RGS4-Gao reg = modulates binding of RGS4 to human Galphao; 220,000 tested, 0.33% active; Multiplexed bead flow cytometry; actives lie on both sides; binding response (% of control), % at 10 µM; AID 1415; in the data active = binding response below about 49% or above about 150%; inactive = in between;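 note: fluorescent Galphao activated with aluminum fluoride binding bead-coupled RGS4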
Target sequence (P09471 whole entry, looked up): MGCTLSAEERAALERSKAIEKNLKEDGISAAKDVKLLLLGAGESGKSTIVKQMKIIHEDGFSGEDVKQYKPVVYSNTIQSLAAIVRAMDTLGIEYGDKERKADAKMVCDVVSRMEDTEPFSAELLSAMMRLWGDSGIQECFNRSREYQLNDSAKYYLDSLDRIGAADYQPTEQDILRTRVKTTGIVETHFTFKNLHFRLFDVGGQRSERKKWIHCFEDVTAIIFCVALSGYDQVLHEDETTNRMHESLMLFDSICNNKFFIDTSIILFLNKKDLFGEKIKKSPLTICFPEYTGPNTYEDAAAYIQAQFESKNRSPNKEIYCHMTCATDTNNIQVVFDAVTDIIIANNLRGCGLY
GSH bead fluor = GSH bead compound fluorescence profile | GSH beads flow cytometry, compound fluorescence 488/530 nm; stronger effect = higher value | fluorescence (KMESF) at 10 µM | 190,000 tested, 0.25% active; in the data active = fluorescence above about 89;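 note: glutathione beads carrying GST-tagged Bcl family fusion proteins plus one bare bead set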
RGS7-Gao = regulators of human RGS7-Galphao interaction; P09471; 220,000 tested, 0.35% active; Multiplexed bead flow cytometry, RGS7-Galphao binding; actives lie on both sides; AID 1439; binding response (% of control), % at 10 µM; in the data active = binding response below about 49% or above about 150%; inconclusive = no clear call, values can overlap the other calls; inactive = in between;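 note: fluorescent Galphao held in activated GDP-AlF4 state binding bead-coupled RGS7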
Avidin bead fluor = avidin bead compound fluorescence profile | Avidin beads, compound fluorescence 488/530 nm, flow cytometry; stronger effect = higher value | fluorescence (KMESF) at 10 µM | 220,000 tested, 0.38% active | AID 1775; in the data active = fluorescence above about 47
RGS8-Gao reg = human RGS8-Galphao interaction regulation. 220,000 tested, 0.34% active. response (percent of control binding), % at 10 µM. P09471. multiplexed bead flow cytometry, RGS8-Galphao binding; actives lie on both sides; in the data active = response below about 60% or above about 140%; inactive = in between;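 note: Galphao activated as the GDP aluminium fluoride complex binding bead-coupled RGS8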
RGS-Gao = regulators of human RGS4-Galphao interaction; shares compounds with RGS16-Gao HTS; multiplexed bead flow cytometry, RGS–Galpha-o binding; RGS4–Galpha-o binding response, % at 10 µM; 1,600 tested, 99% active; AID 1504;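 note: fluorescently labeled Galpha-o bound to GDP with aluminium fluoride binding biotinylated RGS beads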
Biotin-avidin = biotin-avidin bead binding disruption counter-screen. shares compounds with RGS16-Gao HTS. streptavidin beads, fluorescein-biotin binding, flow cytometry. inhibition, % at 10 µM. 1,700 tested, under 10 active. AID 1783;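 active = inhibition above 50%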;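 note: median green fluorescence of gated singlet beads compared with DMSO control wells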
RGS8-Gao single = confirmation of regulators of human RGS8-Galphao interaction; binding response (% of control), % at 10 µM; AID 1836; shares compounds with RGS16-Gao HTS; bead-based flow cytometry RGS8-Galphao binding, fluorescence; actives lie on both sides; 1,700 tested, 3% active; in the data active = binding response below about 72% or above about 130%; inactive = in between;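 note: Galphao activated as GDP AlF4 complex before binding bead RGS8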
RGS7-Gao single = RGS7-Galphao interaction regulation, single point confirmation | bead-based flow cytometry RGS7-Galphao binding; actives lie on both sides | response (percent of control binding), % at 10 µM | shares compounds with RGS16-Gao HTS | 1,700 tested, 7.8% active; in the data active = response below about 75% or above about 130%; inactive = in between;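 note: fluorescent Galphao activated with GDP and aluminum fluoride binding bead-coupled RGS7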
RGS16-Gao conf = confirmation of regulators of human RGS16-Galphao interaction. response (% of control binding), % at 10 µM. 1,700 tested, 4% active. bead-based flow cytometry, RGS16-Galphao binding; actives lie on both sides. shares compounds with RGS16-Gao HTS. AID 1838; in the data active = response below about 74% or above about 130%; inactive = in between;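 note: Galphao activated as the GDP aluminium fluoride complex binding bead-coupled RGS16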
RGS4-Gao single = confirmation of regulators of human RGS4-Galphao interaction; shares compounds with RGS16-Gao HTS; RGS4-Galphao binding, multiplexed bead flow cytometry; actives lie on both sides; binding response (% of control), % at 10 µM; 1,700 tested, 4% active; in the data active = binding response below about 74% or above about 130%; inactive = in between
RGS19-Gao conf = confirmation of regulators of human RGS19-Galphao interaction. AID 1841. 1,700 tested, 5% active. shares compounds with RGS16-Gao HTS. response (percent of control binding), % at 10 µM. bead-based flow cytometry RGS19-Galphao binding; actives lie on both sides; in the data active = response below about 50% or above about 160%; inactive = in between
Target sequence (P09471 whole entry, looked up): as above
Target sequence (P49795 whole entry, looked up): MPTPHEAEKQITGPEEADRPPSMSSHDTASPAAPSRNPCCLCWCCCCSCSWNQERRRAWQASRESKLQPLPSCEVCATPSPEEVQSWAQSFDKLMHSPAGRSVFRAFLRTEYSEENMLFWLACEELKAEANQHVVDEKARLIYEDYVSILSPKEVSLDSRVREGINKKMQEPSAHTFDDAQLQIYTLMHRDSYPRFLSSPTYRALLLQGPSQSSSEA
Numbers stand for hits; – = inactive; ? = inconclusive; · = no result given; [ ] = remark or other dose. In the library only some 1.2% were active in any assay of this set; here they are far more common. Unless noted, the rule behind the calls is not given here.

SMILES | RGS16-Gao HTS | RGS4-Gao reg | GSH bead fluor | RGS7-Gao | Avidin bead fluor | RGS8-Gao reg | Biotin-avidin | RGS8-Gao single | RGS7-Gao single | RGS16-Gao conf | RGS4-Gao single | RGS19-Gao conf | others
CC(=O)NC(=S)Nc1ccc(NC(=O)COc2ccc(Cl)cc2Cl)cc1 | – | 150.3[activator] | – | 184.4[activator] | 78 | – | – | – | – | – | – | –
NS(=O)(=O)c1cc(C(=O)OCC(=O)c2ccc3c(c2)OCCO3)ccc1Cl | – | – | – | 179.2[activator] | 51 | – | – | – | – | – | – | – | RGS-Gao=106.1
O=C(CN1CCCCC1)Nc1ccccc1-c1ccccc1 | – | – | – | – | – | 158.8[activator] | – | – | – | – | – | – | RGS-Gao=143.5
CN=c1scc(C)n1/N=C/c1ccc(O)c(O)c1O | – | – | – | – | – | 48 | – | 71 | 57 | 64 | – | 29 | RGS-Gao=64
OC(c1ccc(Cl)cc1)C(O)c1nc2ccccc2[nH]1 (configuration not stated) | – | – | – | – | – | 141[activator] | · | · | · | · | · | · | RGS-Gao=121
COc1ccc(Cl)cc1NC(=O)C1COc2ccccc2O1 (configuration not stated) | – | – | – | – | – | – | · | · | · | · | · | ·
Nc1cccnc1Sc1ccc([N+](=O)[O-])cn1 | – | 4.3 | – | 5.8 | – | 5.6 | – | – | 131[activator] | – | – | –
CC(C(=O)NC(=O)NCc1ccccc1)N1C(=O)c2ccccc2C1=O (configuration not stated) | · | – | – | · | · | · | – | – | – | – | – | –
CC(C)(C)c1cc(C(=O)N/N=C/c2ccco2)n[nH]1 | 279[activator] | – | – | – | – | – | – | – | – | – | – | – | RGS-Gao=114
O=C(N/N=C\c1ccc(Cl)s1)c1ccc(Cn2cccn2)o1 | – | – | – | – | – | – | · | · | · | · | · | ·
CC(C)Oc1ccc(/C=C/C(=O)NCC2COc3ccccc3O2)cc1 (configuration not stated) | – | – | · | ? | – | – | · | · | · | · | · | ·
O=[N+]([O-])c1ccc(/C=N/n2c(COc3ccccc3)n[nH]c2=S)cc1 | – | – | – | – | – | – | · | · | · | · | · | ·
COc1ccc(OC)c(NC(=O)c2ccc(CSc3ncccn3)cc2)c1 | – | – | – | – | – | – | · | · | · | · | · | ·
O=C(/C=C/c1ccc(Cl)cc1Cl)N1CCN(c2ccccc2[N+](=O)[O-])CC1 | – | – | – | – | – | – | · | · | · | · | · | ·
COc1ccc2c(Cl)c(C(=O)N/N=C/c3c(C)[nH]c4ccccc34)sc2c1 | – | – | – | 156.1[activator] | – | – | – | – | 267.4[activator] | 175.1[activator] | 186.8[activator] | 368.2[activator] | RGS-Gao=139.4
CC(C)CNC(=O)c1ccc(COc2ccc(Cl)cc2Cl)o1 | – | – | – | 48.5 | – | 59.8 | – | – | – | – | – | – | RGS-Gao=51.6
C(=N\Nc1nc(Nc2ccccc2)nc(N2CCCCC2)n1)/c1ccco1 | – | – | – | – | – | – | · | · | · | · | · | ·
COC(=O)c1cc(NC(=O)c2ccccc2)c(=O)oc1/C=C/Nc1ccc(Oc2ccccc2)cc1 | 205[activator] | 215[activator] | 161 | 211[activator] | 80 | – | – | 125[activator] | 399[activator] | 260[activator] | 284[activator] | 420[activator]
Cc1ccc(-c2nc(-c3ccccc3)no2)cc1 | – | – | – | – | – | – | · | · | · | · | · | ·
C/C(CC(=O)Nc1ccc(Cl)cc1)=N\NC(=O)C(=O)N1CCCCC1 | – | – | – | – | – | – | · | · | · | · | · | ·
CCCCCCOc1ccc(N2C(=O)CC(N3CCN(CCN=CC4C(=O)CC(C)(C)CC4=O)CC3)C2=O)cc1 (configuration not stated) | – | – | – | 158[activator] | 85 | – | – | – | – | – | – | – | RGS-Gao=121
Cc1cc(NC(=O)C2CCC2)n(-c2ccccn2)n1 | 3.5 | 8.2 | – | 6.5 | – | 13.5 | – | – | – | – | – | –
Cc1cc(N2CCN(c3ccccc3)CC2)nc(-c2ccccc2O)n1 | – | 38.3 | – | – | – | – | – | – | – | – | – | –
O=C(Cn1nnc2ccccc2c1=O)N[C@H](C(=O)O)c1ccccc1 | – | – | · | ? | – | – | · | · | · | · | · | ·
CC(C)(C)NC(=O)NC(=O)COC(=O)CCC1CCCC1 | – | – | · | ? | – | – | · | · | · | · | · | ·
SMILES | RGS16-Gao HTS | RGS4-Gao reg | GSH bead fluor | RGS7-Gao | Avidin bead fluor | RGS8-Gao reg | Biotin-avidin | RGS8-Gao single | RGS7-Gao single | RGS16-Gao conf | RGS4-Gao single | RGS19-Gao conf | others
O=C(O)CCC(=O)Nc1sc2c(c1C(=O)Nc1cccc3ccccc13)CCCCC2 | – | 193[activator] | – | 191[activator] | – | 174[activator] | – | – | – | – | – | –
O=S(=O)(N1CCCCC1)N1CCN(c2ccccc2F)CC1 | – | – | – | 156[activator] | 70 | – | – | – | – | – | – | – | RGS-Gao=105
COC(=O)c1ccc(/C=C(\C#N)c2ccccn2)cc1 | – | – | – | – | – | – | · | · | · | · | · | ·
C/C(=N/NC(=O)CNc1ccc(C)cc1)c1ccc(Cl)cc1 | · | · | – | · | · | · | – | – | – | – | – | –
O=C1COc2ccc(C(=O)COC(=O)CNC(=O)C3CCCCC3)cc2N1 | – | 152.5[activator] | – | 166.9[activator] | – | 144.9[activator] | – | – | – | – | – | –
COc1ccc(CCNC(=O)C(NS(=O)(=O)c2ccc3c(c2)CCN3C(C)=O)C(C)C)cc1OC (configuration not stated) | – | – | – | – | – | – | · | · | · | · | · | ·
O=C(Nc1ccccc1)Nc1snnc1C(=O)Nc1cccc(O)c1 | 11.8 | 15.9 | – | 16.0 | – | 24.4 | – | – | – | – | – | –
N#CC1=C(N)C2=C(N3CCCCC3)CCCC2C1(C#N)C#N (configuration not stated) | – | – | – | – | – | – | · | · | · | · | · | ·
O=C(CSC1c2ccccc2C(=O)N1c1ccccc1)N1CCOCC1 (configuration not stated) | – | – | – | – | – | – | · | · | · | · | · | ·
O=C(NCc1cccnc1)Nc1cccc(NC(=O)NCc2cccnc2)c1 | – | – | – | – | – | – | · | · | · | · | · | ·
O=C(COc1ccccc1)N1CCN(S(=O)(=O)c2ccc(Cl)cc2)CC1 | – | – | – | – | – | – | · | · | · | · | · | ·
